High-throughput results (PubChem BioAssay)
Only a selection was taken, and hits are over-represented in it overall.
CRE Fsk mod: modulators of forskolin-stimulated CRE signaling in CHO cells; CHO CRE-bla reporter (cAMP response element driving beta-lactamase), forskolin EC10, beta-lactamase ratio; hit rate 2.5% among 71,000; Potency, µM (top dose mostly 38.2 µM), most hits filed as activators; AID 662; active = well fitted activation curve with a large enough effect in the signal ratio, with a control signal flat, not every such curve was filed as active; inconclusive = small, poorly fitted or top-dose-only effect, or effect the other way, or a change in a side signal; the % refers to the signal ratio
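Using CellSensor CRE-bla CHO cells in Opti-MEM with 0.5% dialyzed FBS, compounds were titrated with EC10 NKH 477 for 3 h at 37 °C. CCF4 ratio (460/530 nm) gave %Activity; AC50 derived.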
Imprint erasure: induces erasure of genomic imprints in mouse ES cells; Potency, µM (series often up to 60.7 µM), most hits filed as activators; AID 1948; mouse ES Peg3-LacZ reporter, beta-gal luminescence, 40 h; hit rate 0.02% among 110,000
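Readout: BetaGlo luminescence (5 min, room temp) for LacZ from the normally silent maternal Peg3 allele in female Peg3LacZ-Neo ES cells. Cells 300/well, 40 h, 37C, 5% CO2. Data normalized per plate to negative controls.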
HBB splicing: hemoglobin beta splicing modulation | HBB splicing reporter cell assay, activation; EGFP reporter with mutant IVS2-654 intron; response scale: normalised to 500 nM splice-correcting PNA | Potency, µM (titrated, usually from 46.1 µM), usual class: activators | hit rate 0.06% among 65,000
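Compounds were applied for 2 days to HeLa EGFP-654 cells, 500/well in Optimem with 2% FCS. The reporter's EGFP is disrupted by mis-splicing of beta-globin intron IVS2-654. Readout: summed well GFP fluorescence from 488 nm laser scanning; reference was 500 nM antisense […] 654 PNA.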
GFP derepression: epigenetic modulators derepressing GFP locus in mouse cells. mouse C127i GFP locus derepression, cytometry, 30 h. Potency, µM (top dose mostly 46.1 µM). hit rate 0.09% among 68,000. AID 597
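Locus derepression in mouse mammary C127i cells whose integrated CMV-GFP reporter is normally silent; GFP expression after 30 h compound treatment was quantified by counting fluorescent cells.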
IkB sig inh: suppresses IkB signaling in ABC-DLBCL reporter cells; ABC-DLBCL IkBa-CBG/CBR dual luciferase ratio, 4 h; response scale: scaled: untreated 0%, proteasome inhibitor 100%; Potency, µM (highest dose often 57.1 µM); hit rate 0.04% among 110,000; AID 445; active = well fitted curve in the direction sought with a large enough effect in the signal ratio, not every such curve was filed as active; inconclusive = small, poorly fitted or top-dose-only effect, or a change in a side signal; the % refers to the signal ratio;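 note: the direction sought is a rising ratio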
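In this assay, an IκBα–CBG68 fusion accumulates when IKK-driven degradation is blocked; native CBR normalizes for cell number. OCI-Ly3 cells were treated 4 h with compound and doxycycline, then green and red light read after Chroma-Glo addition.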
A number is an active result; [ ] = another dose, or the depositor's remark. Unless noted, calls come from the whole dose curve; as a rule, active = well fitted curve in the direction sought with a large enough effect; inconclusive = small, poorly fitted or top-dose-only effect, or another doubt; inactive = no such curve, though single readings can be large; an effect the other way counts as inactive or inconclusive.

`CC1=C(C(=O)OCc2ccccc2)C(c2ccccc2)NC(=O)N1CCCCCC(=O)O` (centres undefined) gave CRE Fsk mod inconclusive, Imprint erasure inactive and HBB splicing inactive.
Screening COc1ccccc1N=c1oc2cc(O)ccc2cc1C(N)=O returned CRE Fsk mod inconclusive, Imprint erasure inactive, HBB splicing inactive, GFP derepression inactive and IkB sig inh inconclusive.
For CSc1nc(N)nc(SC2C=CCCC2)c1C#N (centres undefined) the results were CRE Fsk mod 13µM, Imprint erasure inactive, HBB splicing inactive, GFP derepression inactive and IkB sig inh inactive.
Screening COC(=O)C1=CN(C(C)C)C=C(C(=O)OC)C1c1cccc(OC)c1 returned CRE Fsk mod 13µM, Imprint erasure inactive, HBB splicing inactive, GFP derepression inactive and IkB sig inh inactive.
Screening Cc1cccc2cc(CN(CC3CCCO3)S(=O)(=O)c3ccccc3)c3nnnn3c12 (centres undefined) returned CRE Fsk mod inactive, GFP derepression inactive and IkB sig inh inactive.
`CN1CCN(c2ncc3nc(-c4cccc(C#N)c4)c(=O)n(CCC#N)c3n2)CC1` gave CRE Fsk mod 10µM, Imprint erasure inactive, HBB splicing inactive, GFP derepression inactive[9.22 µM] and IkB sig inh inactive[11.4 µM].
COc1ccc(C2C3=C(Nc4ncnn42)c2ccccc2CCC3)cc1 (centres undefined) was read as CRE Fsk mod inactive, Imprint erasure inactive, HBB splicing inactive, GFP derepression inactive and IkB sig inh inactive.
`Cc1c(=O)n(OCc2ccccc2)c2ccccc2[n+]1[O-]` gave CRE Fsk mod inconclusive, Imprint erasure inactive, HBB splicing inconclusive, GFP derepression inactive and IkB sig inh inactive.
`COc1ccc(Cn2c3nc4ccccc4nc3c3c(=O)n(Cc4ccco4)cnc32)cc1` gave CRE Fsk mod 13µM, Imprint erasure inactive, HBB splicing inactive, GFP derepression inactive and IkB sig inh inactive.
For COCCCNC(=O)C(C#N)c1nc2ccccc2nc1N1CCN(Cc2ccccc2)CC1 (centres undefined) the results were GFP derepression inactive.
For CCC(C)NC(=O)c1cn(C)c(=O)c2cc(OC)c(OC)cc12 (centres undefined) the results were CRE Fsk mod 3.16µM, Imprint erasure inactive, HBB splicing inactive, GFP derepression inactive and IkB sig inh inactive.
Screening C=CCn1c(SCC(=O)NC2CCS(=O)(=O)C2)nc2scc(C3CC3)c2c1=O (centres undefined) returned CRE Fsk mod inconclusive, Imprint erasure inactive, HBB splicing inactive, GFP derepression inactive and IkB sig inh inactive.
Screening COc1ccccc1Nc1nc(N)nc(-c2cc3ccccc3o2)n1 returned CRE Fsk mod inactive, Imprint erasure inactive, HBB splicing inactive, GFP derepression inactive and IkB sig inh inactive.
For COc1cccc2[nH]c3c(N4CCC(C)CC4)ncnc3c12 the results were CRE Fsk mod 4µM, Imprint erasure inactive, HBB splicing inactive, GFP derepression inactive and IkB sig inh inactive.
C=CCn1c(SCC(=O)c2ccc(CNC(C)=O)o2)nc2scc(C3CC3)c2c1=O was read as CRE Fsk mod 7.9µM, Imprint erasure inactive, HBB splicing inactive, GFP derepression inactive and IkB sig inh inactive.
Screening COc1cccc(C(=O)CSc2nnc(-c3cc(OC)c(OC)c(OC)c3)o2)c1 returned CRE Fsk mod inconclusive, Imprint erasure inactive, HBB splicing inactive, GFP derepression inactive and IkB sig inh inactive.
`COc1ccccc1N=c1oc2cc(O)ccc2cc1C(=O)NCC1CCCO1` (centres undefined) gave CRE Fsk mod 10µM, Imprint erasure inactive, GFP derepression inactive and IkB sig inh inconclusive.
`N#Cc1c(C(F)(F)F)cc(-c2ccccc2)nc1SCc1nc(N)nc(N2CCOCC2)n1` gave CRE Fsk mod inconclusive, Imprint erasure inactive, HBB splicing 10µM, GFP derepression 10µM and IkB sig inh inactive.
Screening CCc1ccccc1N1CC(c2nc3ccccc3n2CCC2CCCCC2)CC1=O (centres undefined) returned Imprint erasure inactive[10.9 µM] and IkB sig inh inconclusive.
`COCCCn1c(=N)c(C(=O)NCC2CCCO2)cc2c(=O)n3ccccc3nc21` (centres undefined) gave CRE Fsk mod 16µM, Imprint erasure inactive, HBB splicing inactive, GFP derepression inactive and IkB sig inh inactive.
For Cc1nn(-c2ccccc2)c2nc(N)c(C#N)c(-c3ccc(F)cc3)c12 the results were CRE Fsk mod 2µM, Imprint erasure inactive, HBB splicing inactive[0.369 µM], GFP derepression inactive and IkB sig inh inconclusive.
Screening Cn1c(C(=O)N2CCCc3ccccc32)cc2c(=O)n3ccccc3nc21 returned CRE Fsk mod 1.6µM, Imprint erasure inactive, HBB splicing inactive, GFP derepression inactive and IkB sig inh inactive.
For Cc1ccccc1-n1nc(CO)c(C(=O)NCc2cccs2)n1 the results were Imprint erasure inactive[10.9 µM] and IkB sig inh inactive.
For COc1ncc2nc(CCc3ccccc3)c(=O)n(Cc3cccs3)c2n1 the results were CRE Fsk mod 12.6µM, HBB splicing inactive, GFP derepression inactive[9.22 µM] and IkB sig inh inactive[11.4 µM].
Screening COc1ccc(Cl)cc1NCc1nnc2n1CCCCC2 returned Imprint erasure inactive[10.9 µM] and IkB sig inh inactive.
CC(C)Sc1nc2c(c(=O)[nH]c(=O)n2C)n1CCc1ccccc1 was read as CRE Fsk mod inconclusive, Imprint erasure inactive, HBB splicing inactive, GFP derepression inactive and IkB sig inh inactive.
For Cc1cccc2cc(CN(CC3CCCO3)C(=O)c3cccnc3)c3nnnn3c12 (centres undefined) the results were CRE Fsk mod 4µM, GFP derepression inactive and IkB sig inh inactive.
Screening CCN1C=C(C(=O)OC)C(c2cccc(C)c2)C(C(=O)OC)=C1 returned CRE Fsk mod inconclusive, Imprint erasure inactive, HBB splicing inactive[9.22 µM], GFP derepression inactive and IkB sig inh inactive.
COc1cc(-c2nnc(SCC(=O)c3ccc(C)cc3)o2)cc(OC)c1OC was read as CRE Fsk mod 2.5µM, Imprint erasure inactive, HBB splicing inactive, GFP derepression inactive and IkB sig inh inactive.
`CCCn1c2ccc(C)cc2c2nnc(SCCN3CCCCC3)nc21` gave Imprint erasure inactive[10.9 µM] and IkB sig inh inconclusive.
For Cc1ccc(C)c2nc(N3CCCC3)c(C#N)cc12 the results were CRE Fsk mod 10µM, Imprint erasure inactive, GFP derepression inactive and IkB sig inh inactive.
For O=c1c(-c2cc(F)cc(F)c2)nc2cnc(N3CCOCC3)nc2n1Cc1cccs1 the results were CRE Fsk mod 0.631µM, Imprint erasure inactive, HBB splicing inactive, GFP derepression inactive[9.22 µM] and IkB sig inh inactive[11.4 µM].
O=C(Cn1cnnn1)OCC(=O)c1ccc(Cl)s1 was read as CRE Fsk mod inconclusive, Imprint erasure inactive, HBB splicing 13µM, GFP derepression inactive and IkB sig inh inconclusive.
Screening O=C(NCc1ccccc1Cl)C(=O)NCC(c1ccco1)S(=O)(=O)c1cccs1 (centres undefined) returned Imprint erasure inactive[10.9 µM] and IkB sig inh inactive.
